SMILES strings stand for the structures.

Some test systems named below: INSRR; INSR; IRAK1; IRAK3; IRAK4; ITK; KIT-autoinhibited; KIT; LATS1; LATS2.
Details in all cases: concentration: 1 μM, replicates: in singlicate; n = 1
Another assay relates to T1, IKK-alpha.
T1 construct: gene CHUK

In a further assay the test system is T2, IKK-beta.
T2 construct: gene IKBKB

Another assay concerns T3, IKK-epsilon.
T3 construct: gene IKBKE

The test system of assay [1] is JAK1(JH1domain-catalytic).
In assay [2] the test system is JAK1(JH2domain-pseudokinase).
In assay [3] the test system is JAK2(JH1domain-catalytic).
The test system of assay [4] is JAK3(JH1domain-catalytic).
The test system of another assay is T4, JNK1.
T4 construct: gene MAPK8

For a further assay, the system named is T5, JNK2.
T5 construct: gene MAPK9

The next assay deals with T6, JNK3.
T6 construct: gene MAPK10
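Further: KINOMEscan kinase panel screen.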

As to `CC(C)c1nc(-c2ccc(F)c(NS(=O)(=O)c3c(F)cccc3F)c2)c(-c2ccnc(Nc3ccc(N4CCOCC4)nc3)n2)s1` [GSK1804250], the “%Inh” value with IKK-alpha came out at 0%; in the assay on IKK-beta, 0%; in the assay on IKK-epsilon it was 23%; in the assay with INSRR, 2%; in the assay on INSR, 11%; with IRAK1, 0%. Further, the “%Inh” value worked out at 3% with IRAK3; 0% in the assay with IRAK4; 9% with ITK; 17% in assay [1]; 0% in assay [2]; 4% in [3]. In addition, the “%Inh” value in assay [4] turned out to be 69%; in the assay with JNK1, 32%; in the assay with JNK2, 70%; with JNK3, 77%; in the assay with KIT-autoinhibited, 0%; with KIT, 97.8%. In addition, the “%Inh” value in the assay on LATS1 and in the assay with LATS2 was 0% throughout.

For `CCNc1nccc(-c2c(-c3ccc(F)cc3)ncn2C2CCN(C)CC2)n1`, the “%Inh” value came to 0% with IKK-alpha; 0% in the assay with IKK-beta; 0% in the assay on IKK-epsilon; 100% in the assay on INSRR; 0% with INSR; 0% in the assay with IRAK1. Moreover, the “%Inh” value with IRAK3 is on record as 21%; with IRAK4, 0%; in the assay with ITK, 0%; in assay [1] it was 0%; in assay [2], 80%; in assay [3] it was 0%. The “%Inh” value in assay [4] was 0%; with JNK1, 75%; in the assay on JNK2 it was 96.4%; in the assay on JNK3 it was 96.3%; in the assay with KIT-autoinhibited it was 0%; in the assay on KIT it was 0%. The “%Inh” value with LATS1 and in the assay with LATS2 was 0% throughout.

As to `COc1cc(Nc2ccnc3cc(-c4ccncc4)ccc23)cc(OC)c1OC.Cl` [GW494610], the “%Inh” value in the assay with IKK-alpha is listed as 23%; in the assay on IKK-beta, 13%; with IKK-epsilon, 0%; in the assay with INSRR, 13%; in the assay with INSR, 8%; in the assay with IRAK1 it was 24%. Also, the “%Inh” value with IRAK3 is listed as 0%; with IRAK4, 10%; in the assay with ITK, 0%; in assay [1], 33%; in [2], 0%; in [3] it was 12%. Further, the “%Inh” value in assay [4] worked out at 0%; in the assay on JNK1, 49%; in the assay with JNK2 it was 54%; in the assay on JNK3 it was 37%; with KIT-autoinhibited it was 0%; in the assay with KIT, 76%. Further, the “%Inh” value with LATS1 and with LATS2 was 0% throughout.

With `CSc1ccc(NC2=C(c3ccc(Cl)cc3)C(=O)NC2=O)cc1` [SB-317658], the “%Inh” value in the assay on IKK-alpha was 0%; in the assay on IKK-beta it was 0%; in the assay on IKK-epsilon, 10%; in the assay with INSRR it was 30%; with INSR it was 4%; in the assay with IRAK1, 0%. Also, the “%Inh” value (in the assay with IRAK3; in the assay on IRAK4; in the assay with ITK; in assay [1]; in [2]; in [3]) was 0% throughout. The “%Inh” value in assay [4] was determined as 0%; in the assay with JNK1, 0%; with JNK2, 19%; with JNK3 it was 3%; with KIT-autoinhibited, 0%; in the assay with KIT it was 29%. The “%Inh” value in the assay with LATS1 was 8%; with LATS2 it was 0%.

For `Cc1ccc(C)c(NC(=O)Nc2ccc(C)c(-c3ccc(C(=O)Nc4ccncc4)cc3)c2)c1` [GSK1398473], the “%Inh” value was determined as 0% with IKK-alpha; 8% in the assay on IKK-beta; 0% with IKK-epsilon; 0% with INSRR; 0% with INSR; 5% in the assay with IRAK1. For the same compound, the “%Inh” value amounted to 1% in the assay on IRAK3; 19% in the assay with IRAK4; 13% in the assay on ITK; 0% in assay [1]; 0% in assay [2]; 0% in assay [3]. Further, the “%Inh” value in [4] was determined as 0%; in the assay on JNK1, 15%; in the assay on JNK2, 14%; in the assay on JNK3, 6%; in the assay with KIT-autoinhibited, 0%; in the assay with KIT, 99.9%. In addition, the “%Inh” value in the assay on LATS1 was determined as 3%; in the assay with LATS2, 0%.

As for `CCn1cnc2c(NCc3ccccc3)ncnc21` [SKF-96418], the “%Inh” value was 26% in the assay with IKK-alpha; 19% with IKK-beta; 0% in the assay with IKK-epsilon; 0% in the assay with INSRR; 2% in the assay with INSR; 25% in the assay on IRAK1. Also, the “%Inh” value with IRAK3 is listed as 0%; with IRAK4, 0%; in the assay on ITK, 0%; in [1], 6%; in assay [2] it was 24%; in assay [3], 40%. The “%Inh” value was determined as 5% in [4]; 11% in the assay on JNK1; 0% in the assay with JNK2; 0% in the assay with JNK3; 9% in the assay on KIT-autoinhibited; 0% in the assay with KIT. In addition, the “%Inh” value with LATS1 and in the assay on LATS2 was 0% throughout.

Take `O=C(Nc1n[nH]c2nc(-c3cccc(O)c3)ccc12)C1CC1` [SB-711805]: the “%Inh” value with IKK-alpha, with IKK-beta, with IKK-epsilon, in the assay with INSRR, in the assay on INSR and in the assay with IRAK1 was 0% each time. Moreover, the “%Inh” value with IRAK3 came out at 0%; in the assay with IRAK4 it was 0%; in the assay on ITK it was 0%; in assay [1], 0%; in assay [2], 21%; in [3] it was 29%. The “%Inh” value in [4] was 0%; in the assay on JNK1, 25%; with JNK2, 8%; with JNK3 it was 5%; with KIT-autoinhibited, 13%; with KIT, 30%. Also, the figures for the “%Inh” value in the assay with LATS1 and in the assay with LATS2 were 0% and 1%, respectively.

Regarding `CC(=O)Nc1cn2nc(Oc3cccc(NC(=O)c4cccc(C(F)(F)F)c4)c3)ccc2n1`, the “%Inh” value with IKK-alpha, in the assay on IKK-beta, in the assay with IKK-epsilon, in the assay on INSRR, with INSR and with IRAK1 was 0% in each case. Also, the “%Inh” value was 44% in the assay with IRAK3; 0% in the assay with IRAK4; 0% with ITK; 32% in assay [1]; 5% in [2]; 0% in assay [3]. Moreover, the “%Inh” value in assay [4] is listed as 0%; with JNK1 it was 26%; in the assay on JNK2 it was 0%; in the assay on JNK3, 0%; in the assay with KIT-autoinhibited, 87%; in the assay with KIT, 100%. In addition, the “%Inh” value in the assay with LATS1 is listed as 5%; in the assay on LATS2, 0%.

Values taken from publication PMC5540273 (PLoS ONE, 2017).
